In PubChem BioAssay (Tox21):
Inconclusive results are not listed. Activity calls are given as the source filed them. Calls come from the whole dose curve; as a rule, active = well fitted inhibition curve with a large enough effect in the signal ratio in the repeat runs (not every such curve was filed as active); inconclusive = weak or mixed curves, or effect the other way; inactive = no such curve, though single readings can be large or run the other way; the % refers to the signal ratio.

What follows are compounds tested against Glucocorticoid receptor (Homo sapiens) (UniProt P04150) (assay: qHTS assay to identify small molecule antagonists of the glucocorticoid receptor (GR) signaling pathway (AID 720692)). Details: GR-bla HeLa, beta-lactamase FRET ratio, dexamethasone-stimulated, 18 h; series mostly up to 58.5 µM; activity change, negative = inhibition: at the top concentration.
Text: U.S. Tox21 Program National Center for Advancing Translational Sciences [NCATS] NIH Chemical Genomics Center [NCGC] U.S. Environmental Protection Agency [EPA] National Institutes of Environmental Health Sciences [NIEHS] National Toxicology Program [NTP] U.S. Food and Drug Administration [FDA] Tox21 Assay Overview: The Glucocorticoid receptor (GR) is one of the members of the nuclear receptor family of ligand-dependent transcription factors. GR plays a critical role in carbohydrate, protein and lipid metabolisms and programmed cell death. CellSensor GR-bla HeLa cell line (Invitrogen) contains a beta-lactamase reporter gene under the control of the glucocorticoid response element stably integrated into HeLa cells, a cervical cancer cell line that expresses glucocorticoid receptor. The activation of the reporter gene under culture conditions can be detected by fluorescence intensity. This cell line has been used to screen the Tox21 10K compound library and to identify the compounds that inhibit the GR signaling.
Tox21 Assay Protocol Summary: The GR-bla HeLa cells were dispensed at 1500 cells/5 ul/well in 1536-well black wall/clear bottom plates using a Multidrop Combi (ThermoFisher Scientific, Waltham, MA) dispenser. After the assay plates were incubated at a 37 C/5% CO2 incubator for 4 hours, 23 nL of compounds dissolved in DMSO, positive controls or DMSO only was transferred to the assay plate by a pintool station (Kalypsys, San Diego, CA), followed by addition of 1 uL of dexamethasone (5 nM, final concentration in the well). The plates were incubated at 37 C for 18 hours. After 1 uL of LiveBLAzerTM B/G FRET substrate was added using a Flying Reagent Dispenser (Aurora Discovery, San Diego, CA), the plates were incubated at room temperature for 2 hours, and fluorescence intensity was measured by an Envision plate reader (PerkinElmer, Shelton, CT).
% is set by controls: 0 for no effect and ±100 for the full control effect; potency is the fitted concentration of half-maximal effect.

Sequence of Glucocorticoid receptor (Homo sapiens) (P04150 whole entry, looked up): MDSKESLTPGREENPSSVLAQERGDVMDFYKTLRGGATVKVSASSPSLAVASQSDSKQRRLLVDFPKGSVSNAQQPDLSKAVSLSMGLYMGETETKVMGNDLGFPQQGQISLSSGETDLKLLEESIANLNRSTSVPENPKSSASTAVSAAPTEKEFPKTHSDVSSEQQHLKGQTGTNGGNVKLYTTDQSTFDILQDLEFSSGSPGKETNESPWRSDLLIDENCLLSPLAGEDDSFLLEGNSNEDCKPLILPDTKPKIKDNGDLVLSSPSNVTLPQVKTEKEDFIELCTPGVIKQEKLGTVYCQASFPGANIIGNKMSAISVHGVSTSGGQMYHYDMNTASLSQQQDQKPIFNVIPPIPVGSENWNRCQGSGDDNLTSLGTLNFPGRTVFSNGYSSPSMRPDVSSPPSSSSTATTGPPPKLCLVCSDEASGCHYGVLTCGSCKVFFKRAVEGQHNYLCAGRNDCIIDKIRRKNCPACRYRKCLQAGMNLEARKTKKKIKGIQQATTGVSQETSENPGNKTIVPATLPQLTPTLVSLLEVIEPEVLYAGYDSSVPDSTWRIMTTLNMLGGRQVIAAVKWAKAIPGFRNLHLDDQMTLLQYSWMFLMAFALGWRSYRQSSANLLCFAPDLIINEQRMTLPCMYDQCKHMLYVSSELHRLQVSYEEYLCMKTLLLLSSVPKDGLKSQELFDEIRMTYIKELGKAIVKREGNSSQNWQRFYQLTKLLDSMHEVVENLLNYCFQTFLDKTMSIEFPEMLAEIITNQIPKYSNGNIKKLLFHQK

Row | Compound | Potency | activity change, negative = inhibition
1 | CN(C)C(=O)CCSC(SCCC(=O)O)c1cccc(/C=C/c2ccc3ccc(Cl)cc3n2)c1 (stereo not given) | 8.49 µM (active) | –
3 | CC(=O)N=c1sc(S(N)(=O)=O)nn1C | – | 22% [at 27 µM] (inactive)
4 | O=C(Cc1cccs1)N[C@@H]1C(=O)N2C(C(=O)[O-])=C(C[n+]3ccccc3)CS[C@H]12 | – | -2.18% (inactive)
5 | CCN(CC)CCOC(=O)c1ccc(N)cc1Cl | – | -8.58% (inactive)
6 | CCCC1C(=O)N2C(N(C)C)=Nc3ccc(C)cc3N2C1=O (stereo not given) | – | 3.98% [at 27 µM] (inactive)
7 | CCCN(CC)C(CC)C(=O)Nc1c(C)cccc1C (stereo not given) | – | -4.82% (inactive)
8 | CN(C)c1ccc(C(=C2C=CC(=[N+](C)C)C=C2)c2c(O)c(S(=O)(=O)[O-])cc3cc(S(=O)(=O)O)ccc23)cc1 | – | -4.24% (inactive)
9 | CO[C@H]1O[C@@H]2O[C@@]3(C)CC[C@H]4[C@H](C)CC[C@@H]([C@H]1C)[C@@]24OO3 | – | -3.32% (inactive)
10 | CCOC(=O)[C@H](CCc1ccccc1)N[C@@H](C)C(=O)N1CC2(C[C@H]1C(=O)O)SCCS2 | – | -1.88% (inactive)
11 | CC(C)(C)NCC(O)CSc1nc(-c2ccc(C(N)=O)s2)cs1 (stereo not given) | – | -12% (inactive)
12 | CCN(CC)Cc1cc(Nc2ccnc3cc(Cl)ccc23)ccc1O | – | 19% [at 27 µM] (inactive)
13 | COCC(=O)Nc1cc(Sc2ccccc2)ccc1N=C(NC(=O)OC)NC(=O)OC | – | -21.3% (inactive)
14 | CN1CC(O)c2cc(N=NC(N)=O)c(O)cc21 (stereo not given) | – | -2.39% (inactive)
15 | NCc1ccccc1CC(=O)N[C@@H]1C(=O)N2C(C(=O)O)=C(CSc3nnnn3CC(=O)O)CS[C@H]12 | – | 3.23% [at 27 µM] (inactive)
16 | Nc1nc(=O)n([C@@H]2CS[C@H](CO)O2)cc1F | – | -4.04% (inactive)
17 | NC(=O)C[C@@H](N)C(=O)O | – | 25.7% (inactive)
18 | CN1CCN(C(c2ccccc2)c2ccc(Cl)cc2)CC1 (stereo not given) | – | -2.73% [at 27 µM] (inactive)
19 | COC(=O)C1=C(C)NC(C)=C(C(=O)O[C@H]2CCN(Cc3ccccc3)C2)[C@H]1c1cccc([N+](=O)[O-])c1 | 23.9 µM (active) | –
20 | CCC(C)C(C(=O)OCC[N+](C)(CC)CC)c1ccccc1 (stereo not given) | – | -2.77% (inactive)

Row | Compound | Potency | activity change, negative = inhibition
21 | Cc1cc(C)c(NC(=O)C[C@H](CC(=O)O)c2cccc3ccccc23)c(C(=O)N2CCC3(CCCC3)CC2)c1 | 10.7 µM (active) | –
22 | CCC(c1ccccc1)c1noc(CCN(CC)CC)n1 (stereo not given) | – | -8.98% (inactive)
23 | CCCCCCCCCCCCCCCC(=O)O[C@@H]1[C@@H](O)[C@@H](O)[C@@H]([C@H](NC(=O)[C@@H]2C[C@@H](CCC)CN2C)[C@H](C)Cl)O[C@@H]1SC | – | -17.7% (inactive)
24 | [O]=[Bi][O]C(=O)[O][Bi]=[O] | – | 3.65% (inactive)
25 | CCCCCCCCCCCC(=O)OC[C@@H](O)C1OC[C@H](O)[C@H]1O (stereo not given in full) | – | -12.8% (inactive)
26 | Cc1ccc(/C(=C\CN2CCCC2)c2cccc(/C=C/C(=O)O)n2)cc1 | – | -11.3% (inactive)
27 | C[C@H](O)[C@H](O)[C@H]1CNc2nc(N)[nH]c(=O)c2N1 | – | -0.374% (inactive)
28 | CC(C)(CO)[C@@H](O)C(=O)NCCCC(=O)O | – | -0.112% (inactive)
29 | NC[C@@H]1O[C@H](O[C@H]2[C@@H](O)[C@H](O[C@@H]3[C@@H](O)[C@H](N)C[C@H](N)[C@H]3O[C@H]3O[C@H](CO)[C@@H](O)[C@H](O)[C@H]3N)O[C@@H]2CO)[C@H](N)[C@@H](O)[C@@H]1O | – | 9.84% (inactive)
30 | CCCOc1cc(N)ccc1C(=O)OCCN(CC)CC | – | 2.06% [at 27 µM] (inactive)
31 | OCC(O)COc1ccc(Cl)cc1 (stereo not given) | – | -3.11% (inactive)
32 | CCCCCCCCCCCCCCCCCC[N+](C)(C)CCC[Si](OC)(OC)OC | – | -3.44% (inactive)
33 | O=C(O)c1nc(=O)[nH]c(=O)[nH]1 | – | 17.3% (inactive)
34 | COC(=O)[C@@H](N)CS | – | -4.78% (inactive)
35 | COc1ccc(C2(C#N)CCC(C(=O)O)CC2)cc1OC1CCCC1 (stereo not given) | – | 23.6% (inactive)
36 | CN(C(=O)CO)c1c(I)c(C(=O)NCC(O)CO)c(I)c(C(=O)NCC(O)CO)c1I (stereo not given) | – | -7.58% (inactive)
37 | COc1ccc(-c2noc(CC(=O)O)c2-c2ccc(OC)cc2)cc1 | – | 8.46% (inactive)
38 | C#CCC(Cc1cnc2nc(N)nc(N)c2n1)c1ccc(C(=O)N[C@@H](CCC(=O)O)C(=O)O)cc1 (stereo not given in full) | – | 7% (inactive)
39 | CO/N=C(\C(=O)N[C@@H]1C(=O)N2C(C(=O)O)=C(CSC(=O)c3ccco3)CS[C@H]12)c1csc(N)n1 | – | 4.74% (inactive)
40 | O=C(NCCNCC(O)COc1ccc(O)cc1)N1CCOCC1 (stereo not given) | – | -6.14% (inactive)
